Source: PubChem
14-3-3 Bad inh – disrupts binding of bovine 14-3-3 zeta to phospho-Bad peptide | 0.71% of 220,000 active | AID 781 | inhibition, % at 21.7 µM | TR-FRET 14-3-3zeta/Dy647-pBad peptide displacement, 1 h;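 active = inhibition above about 70%, limit read from the data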;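 also: 0% = full 14-3-3 plus peptide FRET controls and 100% = background without 14-3-3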
Target sequence (P63103 whole entry, looked up): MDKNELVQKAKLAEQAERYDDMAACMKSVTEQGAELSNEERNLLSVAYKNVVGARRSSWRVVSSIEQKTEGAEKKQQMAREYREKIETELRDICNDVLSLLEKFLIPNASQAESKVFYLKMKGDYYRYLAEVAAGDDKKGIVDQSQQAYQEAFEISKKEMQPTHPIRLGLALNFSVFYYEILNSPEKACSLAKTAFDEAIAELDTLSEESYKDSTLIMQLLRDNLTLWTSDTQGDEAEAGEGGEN
Mcl1 Noxa PPI – disrupts binding of human Mcl-1 to Noxa peptide; Q07820; TR-FRET Mcl-1/Noxa peptide binding, 2 h; inhibition, % at 21.7 µM; 1.5% of 220,000 active; AID 1022;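 active = compounds that cut the protein-peptide binding signal by more than 50% relative to plate controls in a single-dose test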;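 also: His-tagged Mcl-1 with rhodamine Noxa BH3 peptide and terbium anti-His antibody; 0% = Mcl-1 plus Noxa peptide wells and 100% = peptide-only wells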
Target sequence (Q07820 whole entry, looked up): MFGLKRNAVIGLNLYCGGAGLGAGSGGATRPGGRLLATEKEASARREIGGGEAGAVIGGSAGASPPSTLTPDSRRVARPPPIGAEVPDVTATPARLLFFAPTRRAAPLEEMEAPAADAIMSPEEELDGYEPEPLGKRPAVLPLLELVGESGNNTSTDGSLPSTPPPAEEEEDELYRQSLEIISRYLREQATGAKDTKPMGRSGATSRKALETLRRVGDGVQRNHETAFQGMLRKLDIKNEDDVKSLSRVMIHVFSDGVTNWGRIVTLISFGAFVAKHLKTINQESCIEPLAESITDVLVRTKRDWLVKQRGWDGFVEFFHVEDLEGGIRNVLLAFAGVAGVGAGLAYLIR
Mcl1-Bid inh – Mcl-1/Bid interaction inhibition; Q07820; TR-FRET Mcl-1/Bid-Dy647 peptide binding, 1536-well; inhibition, % at 21.7 µM; 0.97% of 220,000 active; AID 1021;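 active = compounds that cut the binding signal by more than half at the single screening dose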;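 also: His-tagged Mcl-1 with europium anti-His antibody binding Bid BH3 peptide; 0% = Mcl-1 plus peptide wells and 100% = peptide-only wells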
MCL1-BIM inh – disrupts human MCL1 binding to BIM-BH3 peptide; GST-MCL1 / FITC-Bim-BH3 fluorescence polarization; 0.68% of 320,000 active; Q07820; inhibition, % at 10.9 µM;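 active = inhibition above the mean inhibition of all tested compounds plus 3 SD, set per campaign, cut at about 40% in these data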;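 also: 0% = DMSO wells and 100% = unlabeled Bim-BH3 peptide control; higher means more loss of mP so more displacement of Bim peptide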
Mcl-1 Bim block – inhibitors of Bim-Mcl-1 interaction, human; Q07820; Bead-based flow cytometry, Bim peptide-Mcl-1 binding; inhibition, % at 10 µM; 0.1% of 190,000 active; in the data active = inhibition above about 40%;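 also: 0% = no compound tracer wells and 100% = peptide blocker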
Numbers without * were called inactive. This is a sample that favours compounds with a hit; in the whole collection about 2.5% have one here.

How did COc1ccc(CCC(=O)NC(C)C2CCCO2)cc1 (configuration not stated) do in these assays?
MCL1-BIM inh: -3

What do the screens show for `NC(=O)c1c(NC(=O)c2ccco2)sc2c1CCC2`?
14-3-3 Bad inh: -6; Mcl1 Noxa PPI: 27; Mcl1-Bid inh: -77; MCL1-BIM inh: 7; Mcl-1 Bim block: -3

What do the screens show for `CC(C)(C)OC(=O)NCCCC1=CC2=CC(=O)C(C)(OC(=O)c3ccc(Cl)nc3)C(=O)C2=CO1` (configuration not stated)?
MCL1-BIM inh: 85*

Results for O=C(Nc1ccccc1)C1CC2CCC1C2 (configuration not stated) ?
MCL1-BIM inh: 5

What do the screens show for `Cc1c(C(=O)Oc2ccc(-c3cnc4ccccc4n3)cc2)cccc1[N+](=O)[O-]`?
14-3-3 Bad inh: 21; Mcl1 Noxa PPI: 67*; Mcl1-Bid inh: 50; MCL1-BIM inh: 17; Mcl-1 Bim block: -8

How did O=C(CN1C(=O)c2ccccc2C1=O)N1CCN(c2ccccn2)CC1 do in these assays?
14-3-3 Bad inh: 5; Mcl1 Noxa PPI: 1; Mcl1-Bid inh: -5; MCL1-BIM inh: -1; Mcl-1 Bim block: -2

What do the screens show for `COc1ccccc1C(=O)Nc1ccnn1C1CCN(C2CCSCC2)CC1`?
MCL1-BIM inh: 42*

Results for O=C(CSCc1ccccc1Br)N/N=C/c1ccccc1C(=O)O ?
14-3-3 Bad inh: 83*; Mcl1 Noxa PPI: 14; Mcl1-Bid inh: -38; MCL1-BIM inh: 3; Mcl-1 Bim block: 0

Results for CCOc1ccc(C=Nc2cccc3ncccc23)cc1 ?
14-3-3 Bad inh: -3; Mcl1 Noxa PPI: 24; Mcl1-Bid inh: -42; MCL1-BIM inh: 9; Mcl-1 Bim block: 0

What do the screens show for `Cc1csc(N/N=C/c2ccc(O)c([N+](=O)[O-])c2)n1`?
14-3-3 Bad inh: 1; Mcl1 Noxa PPI: 55*; Mcl1-Bid inh: -70; MCL1-BIM inh: 28; Mcl-1 Bim block: -1

Results for Cc1ccc(-c2nnn3c2nc(Cl)c2ccccc23)cc1 ?
14-3-3 Bad inh: 91*; Mcl1 Noxa PPI: 10; Mcl1-Bid inh: -5; Mcl-1 Bim block: -7

How did CC1Cc2nc(SCC(=O)NCC3CCCO3)n(C)c(=O)c2S1 (configuration not stated) do in these assays?
MCL1-BIM inh: 19

Results for COc1cccc(/C=C2\SC(=O)NC2=O)c1OCc1ccc(C(=O)O)cc1 ?
14-3-3 Bad inh: -14; Mcl1 Noxa PPI: 7; Mcl1-Bid inh: -60; MCL1-BIM inh: 6; Mcl-1 Bim block: 0

How did COC(=O)c1ccccc1NC(=O)CCS(=O)(=O)c1ccc(Br)cc1 do in these assays?
14-3-3 Bad inh: 81*; Mcl1 Noxa PPI: 46; Mcl1-Bid inh: -108; Mcl-1 Bim block: 0

What do the screens show for `CC(C)=CC(=O)Nc1ccc(S(=O)(=O)Nc2ccccn2)cc1`?
14-3-3 Bad inh: -8; Mcl1 Noxa PPI: -3; Mcl1-Bid inh: -29; MCL1-BIM inh: 4; Mcl-1 Bim block: -4

Results for CS(=O)(=O)NN1C(=O)c2ccccc2NC1c1ccccc1 (configuration not stated) ?
14-3-3 Bad inh: -2; Mcl1 Noxa PPI: -4; Mcl1-Bid inh: -23; MCL1-BIM inh: 0; Mcl-1 Bim block: 43*

How did Cc1ccc(-c2csc(Nc3ccc(S(N)(=O)=O)cc3)n2)o1 do in these assays?
14-3-3 Bad inh: -5; Mcl1 Noxa PPI: 64*; Mcl1-Bid inh: -43; MCL1-BIM inh: 6; Mcl-1 Bim block: 6

How did Oc1ccc(/C=N/NC(=S)Nc2cccnc2)c(O)c1O do in these assays?
14-3-3 Bad inh: 72*; Mcl1 Noxa PPI: 102*; Mcl1-Bid inh: -3

What do the screens show for `OC1(c2cccnc2)CCN(Cc2nnnn2C2CCCCC2)CC1`?
14-3-3 Bad inh: 84*; Mcl1 Noxa PPI: 35; Mcl1-Bid inh: 52*; MCL1-BIM inh: 0; Mcl-1 Bim block: 0

How did Cc1ccc(Nc2nc(N)c([N+](=O)[O-])c(NCc3ccccc3)n2)cc1 do in these assays?
14-3-3 Bad inh: 20; Mcl1 Noxa PPI: 3; Mcl1-Bid inh: -2; MCL1-BIM inh: 0

How did COc1ccc(Cc2nc3ccccc3n2CC(=O)N/N=C/c2ccc(C)cc2O)cc1OC do in these assays?
14-3-3 Bad inh: 83*; Mcl1 Noxa PPI: -97; Mcl1-Bid inh: 4; MCL1-BIM inh: -3; Mcl-1 Bim block: -87

How did O=C(Nc1ccccc1[N+](=O)[O-])c1cc2ccccc2nc1Cl do in these assays?
14-3-3 Bad inh: 5; Mcl1 Noxa PPI: 24; Mcl1-Bid inh: -17; MCL1-BIM inh: 5

Results for CCc1ccc2nc(N3C(=O)C(O)=C(C(=O)c4ccco4)C3c3cccs3)sc2c1 (configuration not stated) ?
14-3-3 Bad inh: 3; Mcl1 Noxa PPI: 53*; Mcl1-Bid inh: 19; MCL1-BIM inh: 7; Mcl-1 Bim block: 1

Results for CCCc1cc(N2CCCC2)n2nc(C)c(-c3ccccc3)c2n1 ?
14-3-3 Bad inh: -14; Mcl1 Noxa PPI: -1; Mcl1-Bid inh: -48; MCL1-BIM inh: 0; Mcl-1 Bim block: 4

What do the screens show for `CN1C(=O)Nc2cccc3cccc1c23`?
MCL1-BIM inh: 7

What do the screens show for `Cc1ccc(-n2ncc(Cl)c2C(=O)NCc2ccccc2)cc1`?
MCL1-BIM inh: 5

How did CC(C)Cc1c2c([nH]c(=S)c1C#N)CCCC2 do in these assays?
14-3-3 Bad inh: 3; Mcl1 Noxa PPI: 51*; Mcl1-Bid inh: -23; MCL1-BIM inh: 2; Mcl-1 Bim block: -10

How did O=C(NCc1nc2ccccc2[nH]1)c1ccccc1F do in these assays?
14-3-3 Bad inh: -4; Mcl1 Noxa PPI: -7; Mcl1-Bid inh: -21; MCL1-BIM inh: 5

Results for COc1cc(NC(=O)CSc2nccc(C)n2)c(C(=O)O)cc1OC ?
14-3-3 Bad inh: 14; Mcl1 Noxa PPI: 7; Mcl1-Bid inh: -9; MCL1-BIM inh: 6; Mcl-1 Bim block: -5

How did O=C(COc1cccc2cccnc12)Nc1ccccc1N1CCOCC1 do in these assays?
14-3-3 Bad inh: -6; Mcl1 Noxa PPI: 10; Mcl1-Bid inh: -18; MCL1-BIM inh: -6; Mcl-1 Bim block: 0

How did COc1ccc(-c2ccc(-c3noc(-c4ccccc4F)n3)c(OC)n2)cc1 do in these assays?
14-3-3 Bad inh: -4; Mcl1-Bid inh: 56*; Mcl-1 Bim block: 2

How did Cc1ccc(SCCNC(=O)/C=C/c2ccc([N+](=O)[O-])cc2)cc1 do in these assays?
14-3-3 Bad inh: 3; Mcl1 Noxa PPI: 0; Mcl1-Bid inh: -11; MCL1-BIM inh: 1; Mcl-1 Bim block: 1

Results for Cc1ccccc1C(=O)NCCNC(=O)c1ccco1 ?
MCL1-BIM inh: 3
